Measured values taken from the supplement of paper PMC6555819.

Legend:
Experiment in all cases: PBM binding z-score (relative to random genomic background probes); higher = stronger binding; sequences stand for … in GC…GCGATTGACAGCGTAGAATGAAGG
[1] = test system: FXR:RXRa (NR concentration 270 nM, RXRa partner concentration 90 nM)
Summary of the method: (§1)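 Binding buffer was PBS pH 7.4 with 2% milk, 0.02% Triton X-100, 1 mM DTT, 0.2 mg/mL BSA and 0.4 mg/ml salmon testes DNA. In it, ligand-free nuclear receptor dimers were incubated 1 h on custom Agilent 4×180K protein-binding microarrays carrying double-stranded probes. Antibodies against each partner (one per run) detected binding, and z-scores were calculated against random background probes after regression normalization of scanned fluorescence.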

[2] = test system: LXRa:RXRa (NR concentration 270 nM, RXRa partner concentration 90 nM)
Summary of the method: as §1

[3] = test system: LXRa homodimer (NR concentration 270 nM)
Summary of the method: as §1

[4] = test system: LXRb:RXRa (NR concentration 270 nM, RXRa partner concentration 90 nM)
Summary of the method: as §1

[5] = test system: LXRb homodimer (NR concentration 270 nM)
Summary of the method: as §1

[6] = test system: PPARa:RXRa (NR concentration 270 nM, RXRa partner concentration 90 nM)
Summary of the method: as §1

[7] = test system: PPARg:RXRa (NR concentration 180 nM, RXRa partner concentration 90 nM)
Summary of the method: as §1

[8] = test system: PPARg:RXRa 270nM:90nM, anti-RXR (NR concentration 270 nM, RXRa partner concentration 90 nM)
Summary of the method: as §1

[9] = test system: PPARg:RXRa 30nM:10nM, anti-RXR (NR concentration 30 nM, RXRa partner concentration 10 nM)
Summary of the method: as §1

[10] = test system: PPARg:RXRa 90nM:30nM, anti-RXR (NR concentration 90 nM, RXRa partner concentration 30 nM)
Summary of the method: as §1

[11] = test system: PPARg:RXRa DBDmut IVT, anti-RXR (DBD mutation: RXRa K156A/R161A, NR concentration 270 nM, RXRa partner concentration 90 nM)
Summary of the method: as §1

[12] = test system: PPARg:RXRa IVT, anti-PPARg (NR concentration 270 nM, RXRa partner concentration 90 nM)
Summary of the method: as §1

[13] = test system: PPARg DBDmut:RXRa IVT, anti-PPARg (DBD mutation: PPARg1 K132A/R137A, NR concentration 270 nM, RXRa partner concentration 90 nM)
Summary of the method: as §1

[14] = test system: PPARg DBDmut IVT, anti-PPARg (DBD mutation: PPARg1 K132A/R137A, NR concentration 270 nM)
Summary of the method: as §1

[15] = test system: PPARg homodimer (NR concentration 180 nM)
Summary of the method: as §1

[16] = test system: PXR:RXRa (NR concentration 270 nM, RXRa partner concentration 90 nM)
Summary of the method: as §1

[17] = test system: PXR homodimer (NR concentration 270 nM)
Summary of the method: as §1

[18] = test system: RARa:RXR (NR concentration 270 nM, RXRa partner concentration 90 nM)
Summary of the method: as §1

[19] = test system: RARa homodimer (NR concentration 270 nM)
Summary of the method: as §1

[20] = test system: RARb:RXRa (NR concentration 270 nM, RXRa partner concentration 90 nM)
Summary of the method: as §1

| Sequence | PBM binding z-score [1] | PBM binding z-score [2] | PBM binding z-score [3] | PBM binding z-score [4] | PBM binding z-score [5] | PBM binding z-score [6] | PBM binding z-score [7] | PBM binding z-score [8] | PBM binding z-score [9] | PBM binding z-score [10] | PBM binding z-score [11] | PBM binding z-score [12] | PBM binding z-score [13] | PBM binding z-score [14] | PBM binding z-score [15] | PBM binding z-score [16] | PBM binding z-score [17] | PBM binding z-score [18] | PBM binding z-score [19] | PBM binding z-score [20] |
| --- | --- | --- | --- | --- | --- | --- | --- | --- | --- | --- | --- | --- | --- | --- | --- | --- | --- | --- | --- | --- |
| TGTGAAAGTTCAAAGGTAACGTAAGTATCCACAC | 6.55 | 5.73 | 4.61 | 4.36 | 2.11 | 5.49 | 6.77 | 6.84 | 4.1 | 6.25 | -0.131 | 3.37 | 1.69 | 1.46 | 2.73 | 5.64 | 4.19 | 6.09 | 1.81 | 4.74 |
| CCGAGTAGGTTTTGGGGCATTCAGGCAACGGTGA | 0.199 | 0.0127 | -0.127 | 0.177 | -0.134 | 0.31 | -0.0212 | 0.955 | -0.147 | 0.58 | 0.795 | 0.696 | -0.353 | -0.0504 | 0.76 | -0.31 | -0.0267 | 0.2 | 0.947 | 0.205 |
| CCGACTGGGGCAGAAAGGTCACCATACCATCCGG | 3.52 | 3.99 | 1.97 | 3.56 | -0.936 | 4.65 | 4.35 | 5.18 | 3.05 | 4.59 | 1.91 | 3.29 | -0.398 | -0.64 | 4.46 | 5.07 | 0.611 | 6.06 | 2.92 | 4.39 |
| CCGACTGGGGCAAAGTTTACCATACTCAGTACGA | -0.248 | 0.0946 | -0.139 | 0.553 | -0.586 | 3.67 | 8.3 | 7.72 | 6.38 | 8.55 | 4.45 | 4.71 | -0.8 | -0.571 | 0.875 | 0.182 | 0.0528 | 0.465 | -0.24 | 1.41 |
| CTACCAAGGTGAAGAAGGTCGTTGATTACTATTC | 0.613 | 0.547 | 0.132 | 1.33 | -0.664 | 1.95 | 0.281 | 0.572 | -0.116 | 0.36 | 1.68 | 1.84 | 0.127 | -0.276 | 0.69 | 1.53 | 0.655 | 1.48 | 0.317 | 1.74 |
| CCTCGGAGGACAGAAGGACAGAGCTGTCCGCTTT | -0.348 | -0.559 | -0.63 | -0.942 | -0.907 | -0.733 | -0.176 | -0.854 | -1.07 | -0.86 | -0.418 | -0.913 | -0.956 | -1.82 | -0.605 | -0.689 | -0.621 | -0.66 | -0.614 | 0.716 |
| TAGCCTAGGTCCTGGGCCAGTATACCACGCGAAC | -0.638 | -1.08 | -0.796 | -0.85 | -1.45 | -0.439 | -0.0172 | -0.469 | -1.04 | -0.662 | -1.56 | -0.0166 | -0.0149 | -1.32 | -1.29 | -0.91 | -0.893 | -0.567 | -1.37 | -0.156 |
| ACTTTTAGTTGACTTAGGGCAACCGATACGACGC | 0.918 | 0.796 | 0.546 | 0.578 | 1.38 | 0.361 | 0.9 | 0.521 | 0.607 | 0.54 | 0.679 | 0.936 | 1.38 | 1.82 | 0.639 | 0.436 | 0.106 | 0.954 | 0.984 | 1.23 |
| CCAGACAGGTGAGAAGGCAACTCAGCCTCGATTA | 0.0587 | -0.0895 | -0.234 | -0.403 | -0.663 | 0.376 | 0.575 | 0.793 | -0.21 | 0.329 | 0.42 | 0.413 | -0.447 | -0.637 | 0.166 | -0.0948 | -0.133 | -0.209 | 0.0696 | 0.272 |
| CGTCCACGGTCAATGCTAGGTCAGTGAAAGCATT | 0.638 | 1.1 | 0.946 | 0.337 | -0.956 | 0.778 | -0.0965 | 0.186 | -0.646 | -0.669 | 0.573 | 1.02 | -0.899 | -1.45 | 0.415 | 0.201 | -0.388 | 1.17 | -0.504 | 3.16 |
| CCTAGCAGGCCAGGGTGACTCAAGCATTTCGCTT | -0.306 | -0.411 | -0.589 | -0.526 | -1.43 | 0.023 | -0.26 | -0.0399 | -0.987 | -0.126 | 0.555 | 0.0938 | -1.83 | -1.19 | -0.646 | -0.537 | -0.777 | -0.0885 | -0.299 | 0.148 |
| ATATGTAGGTTAGCTGGGGTCGTTCAGACTAGGC | 1.41 | 3.09 | 0.399 | 2.71 | 0.5 | 3.82 | 3.96 | 3.57 | 1.33 | 2.73 | 6.38 | 6.16 | 1.24 | 1.41 | 0.751 | 4.69 | 1.3 | 2.76 | 0.512 | 1.51 |
| GCGACTCGGGCATCAGCAGGTTACCATAACTTAA | -0.428 | -0.386 | -0.511 | -0.334 | -1.48 | 0.263 | 0.266 | -0.256 | -0.629 | -0.12 | 0.301 | -0.204 | -0.845 | -1.46 | -0.774 | -0.236 | -0.725 | 0.133 | -0.931 | 0.242 |
| AATACAGCGTCACTAGGCCAGAGTAGGTACGAAT | -0.287 | -0.499 | -0.588 | -0.808 | -0.279 | 0.0154 | 0.87 | 0.513 | 0.103 | 0.0712 | 0.487 | 1.5 | -0.275 | 0.0334 | -0.38 | -0.519 | -0.407 | -0.516 | -0.0306 | -0.113 |
| ATCTCTAGGTAAAGCTCAGTGAAAGATCGATAGA | 0.281 | 0.0459 | -0.107 | -0.256 | 0.358 | 0.297 | 0.103 | 0.333 | 0.3 | 0.095 | 2.67 | 1.38 | 0.778 | 0.893 | 0.544 | -0.131 | 0.14 | 0.258 | 0.432 | 0.0103 |
